In one assay the target is Aromatase (Homo sapiens) (UniProt P11511). Put plainly: qHTS assay to identify aromatase inhibitors (AID 743083). Note: nearly all actives have a fitted effect of over 55% in size. Note: potency is the fitted concentration of half-maximal effect. For orientation: Quantitative high-throughput screening tests each substance at several concentrations.
Assay [1] concerns the target Aryl hydrocarbon receptor (Homo sapiens) (UniProt P35869). The experiment in a line: qHTS assay to identify small molecule that activate the aryl hydrocarbon receptor (AhR) signaling pathway (AID 743085).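 For activation: HG2L7.5c1 human HepG2 liver cells with stably integrated DRE-driven firefly reporter; series mostly up to about 70 µM.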 Note: nearly all actives have a fitted effect of over 15% in size. Note: potency is the fitted concentration of half-maximal effect. The procedure, abridged:
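Cell line HG2L7.5c1 (human hepatoma, 20× DRE-luc). Plated, 5 h 37C, compound/DMSO added, 24 h 37C. CellTiter-Fluor 30 min 37C → fluorescence; then ONE-Glo 30 min RT → luminescence.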

Assay [2] in a line: qHTS assay to test for compound auto fluorescence at 535 nm (green) in HepG2 cells (AID 720675).
The nature of assay [3]: qHTS assay to test for compound auto fluorescence at 590 nm (red) in HEK293 cells (AID 720679). The method in brief: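 Using HEK293 cells at 2,000 per well, the screen added 23 nL of each compound after cell attachment and incubated overnight (37C, 5% CO2). The plate reader then captured red-label fluorescence, Ex/Em 540/590nm.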
The nature of assay [4]: qHTS assay to test for compound auto fluorescence at 460 nm (blue) in HEK293 cell free culture (AID 720681). The method in brief: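 Test compounds were pinned into cell-free culture medium (DMEM with 10% FBS) and fluorescence was read directly at Ex/Em 405/460 nm. Signals were expressed as fluorescence equivalents of triamterene, with DMSO vehicle as control.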
A short description of assay [5]: qHTS assay to test for compound auto fluorescence at 535 nm (green) in HEK293 cell free culture (AID 720682). The procedure, abridged: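 Fluorescein serves as the green reference fluorophore; each compound's intrinsic emission at 535 nm (excitation 485 nm) is reported as an equivalent amount of that dye, measured in serum-containing DMEM without cells.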
Assay [6] is described as follows: qHTS assay to test for compound auto fluorescence at 590 nm (red) in HepG2 cell free culture (AID 720684). The method in brief:
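Red fluorescence (540 nm excitation, 590 nm emission) was measured after compound transfer into cell-free MEM supplemented with 10% FBS. Values are equivalencies against Rose Bengal sodium.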

Assay [7] is described as follows: qHTS assay to test for compound auto fluorescence at 460 nm (blue) in HepG2 cell free culture (AID 720685). The method in brief: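 Compound (23 nL) or DMSO pinned into cell-free MEM with 10% FBS; blue fluorescence read at 405/460 nm excitation/emission, expressed as auto-fluorescence equivalency to triamterene.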
Assay [8] can be described thus: qHTS assay to test for compound auto fluorescence at 535 nm (green) in HepG2 cell free culture (AID 720686).
Assay [9] can be described thus: qHTS assay to test for compound auto fluorescence at 460 nm (blue) in HepG2 cells (AID 720687). The procedure, abridged: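 Cells (2,000/well in MEM with 10% FBS) attached overnight at 37 C, then were exposed to compound or DMSO for 1 hr at 37 C, 5% CO2. Fluorescence read at Ex/Em 405/460 nm, expressed as triamterene-equivalent signal.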
A short description of assay [10]: qHTS assay to identify small molecule phospholipidosis (PLD) inducers (AID 1259344; active = well fitted curve in the direction sought with a large enough effect; an effect the other way counts as inactive or inconclusive). The procedure, abridged:
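HepG2 cells on collagen I, attached 4 h at 37 C, were co-treated with compound and LipidTOX Red dye for 24 h at 37 C, then fixed with paraformaldehyde plus Hoechst 33342 and imaged by high-content microscopy for phospholipid accumulation.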

A short description of assay [11]: qHTS assay for small molecules that induce genotoxicity in human embryonic kidney cells expressing luciferase-tagged ATAD5 (AID 651632). Note: nearly all actives have a fitted effect of over 15% in size. The procedure, abridged: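 Reporter cells (HEK293T) express luciferase-tagged ATAD5, a protein that accumulates after DNA damage. Treat 16 hr at 37C/5% CO2, add Amplite, wait 30 min at RT, and read luminescence.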
Assay [12] in a line: qHTS assay for small molecule agonists of the p53 signaling pathway - cell viability (AID 651633; calls by dose curve;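 note: p53RE-bla HCT reporter cells with a stable beta-lactamase p53 reporter; series mostly up to about 83 µM; nearly all actives have a fitted effect of over 30% in size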). The procedure, abridged: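 p53RE-bla cells, seeded at 4,000 per well and rested 5 h at 37 C/5% CO2, received compounds in DMSO for 16 h at 37 C. CellTiter-Glo was then added, and luminescence was read after 30 min at room temperature to gauge cytotoxicity.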
A short description of assay [13]: qHTS assay for small molecule disruptors of the mitochondrial membrane potential - cell viability (AID 720634; calls by dose curve;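 note: human HepG2 liver cancer cells; series mostly up to about 83 µM; nearly all actives have a fitted effect of over 20% in size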). The procedure, abridged: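 Measuring cytotoxicity alongside mitochondrial potential, the screen quantified ATP by luminescence in HepG2 cells after 1 hr compound incubation and a 30 min room-temperature CellTiter-Glo step.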
Assay [14] is described as follows: qHTS assay to identify small molecule antagonists of the androgen receptor (AR) signaling pathway - cell viability counter screen (AID 743033; note: nearly all actives have a fitted effect of over 45% in size).
A short description of assay [15]: qHTS assay to identify small molecule antagonists of the estrogen receptor alpha (ER-alpha) signaling pathway - cell viability counter screen (AID 743074; calls by dose curve;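 note: HEK293 cells carrying ER-alpha-UAS-bla reporter stimulated with 17beta-estradiol; nearly all actives have a fitted effect of over 45% in size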).
Assay [16] in a line: qHTS assay to identify small molecule antagonists of the estrogen receptor alpha (ER-alpha) signaling pathway using the BG1 cell line - cell viability counter screen (AID 743081).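 Note: compound given together with 17beta-estradiol as the ER stimulus; series mostly up to about 70 µM; nearly all actives have a fitted effect of over 45% in size.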
Assay [17] in a line: qHTS assay to identify aromatase inhibitors - cell viability counter screen (AID 743084).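 Note: cells stimulated with testosterone during compound exposure; nearly all actives have a fitted effect of over 55% in size.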
The target in assay [18] is Nuclear receptor subfamily 1 group I member 2 (Rattus norvegicus) (UniProt Q9R1A7). Put plainly: Rat pregnane X receptor (rPXR) activation by small molecules, qHTS assay (AID 1346983). Note: nearly all actives have a fitted effect of over 20% in size. The conditions noted are these: rPXR luciferase reporter cells, One-Glo luminescence, 24 h; max activation: hits give high values. The method in brief:
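Cell-based rPXR luciferase reporter assay, 2,000 cells per well, rested 5hr at 37 C before compound addition in DMSO, then 24 hr at 37 C. One-Glo reagent was added and luminescence read after 30 min at room temperature.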

Assay [19] in a line: qHTS assay to identify small molecule antagonists of the androgen receptor (AR) signaling pathway using the MDA cell line - cell viability counter screen (AID 743041; note: nearly all actives have a fitted effect of over 45% in size). The procedure, abridged: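 MDA-kb2 AR-luc human breast carcinoma cells (MMTV-luciferase, AR/GR responsive) were treated with compounds plus R1881 agonist for 16 h at 37 °C. Viability was read as CellTiter-Fluor fluorescence in the same wells as the reporter assay.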

These results are taken from PubChem BioAssay (Tox21).

Unmarked numbers belong to inactive results. Results filed as inconclusive are left out. The source made the active and inactive calls. Unless noted, calls come from the whole dose curve; as a rule, active = well fitted curve in the direction sought with a large enough effect in the repeat runs; inconclusive = weak or mixed curves; inactive = no such curve, though single readings can be large; an effect the other way counts as inactive or inconclusive.
% is set by controls: 0 for no effect and ±100 for the full control effect.

Sequence of Aryl hydrocarbon receptor (Homo sapiens) (P35869 whole entry, looked up): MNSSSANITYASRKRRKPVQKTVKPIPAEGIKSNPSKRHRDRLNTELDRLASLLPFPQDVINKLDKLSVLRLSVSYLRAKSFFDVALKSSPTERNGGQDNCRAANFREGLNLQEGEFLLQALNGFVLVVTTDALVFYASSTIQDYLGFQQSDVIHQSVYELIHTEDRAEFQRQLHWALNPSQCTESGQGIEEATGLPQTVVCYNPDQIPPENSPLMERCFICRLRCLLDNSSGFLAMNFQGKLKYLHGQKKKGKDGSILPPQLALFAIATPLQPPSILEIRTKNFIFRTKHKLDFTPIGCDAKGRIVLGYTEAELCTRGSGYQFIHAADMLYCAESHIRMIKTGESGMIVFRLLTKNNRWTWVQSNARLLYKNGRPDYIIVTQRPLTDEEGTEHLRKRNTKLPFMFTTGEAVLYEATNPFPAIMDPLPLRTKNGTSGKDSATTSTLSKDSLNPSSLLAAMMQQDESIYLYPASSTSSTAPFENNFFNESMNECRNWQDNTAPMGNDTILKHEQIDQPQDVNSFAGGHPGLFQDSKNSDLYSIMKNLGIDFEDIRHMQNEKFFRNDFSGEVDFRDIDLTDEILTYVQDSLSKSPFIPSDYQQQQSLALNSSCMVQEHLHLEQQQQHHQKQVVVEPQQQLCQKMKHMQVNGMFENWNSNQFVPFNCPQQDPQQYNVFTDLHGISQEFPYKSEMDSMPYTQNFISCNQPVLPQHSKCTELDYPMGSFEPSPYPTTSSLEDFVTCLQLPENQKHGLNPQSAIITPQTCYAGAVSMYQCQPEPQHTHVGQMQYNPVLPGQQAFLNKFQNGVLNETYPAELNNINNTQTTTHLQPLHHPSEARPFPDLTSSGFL
Sequence of Aromatase (Homo sapiens) (P11511 whole entry, looked up): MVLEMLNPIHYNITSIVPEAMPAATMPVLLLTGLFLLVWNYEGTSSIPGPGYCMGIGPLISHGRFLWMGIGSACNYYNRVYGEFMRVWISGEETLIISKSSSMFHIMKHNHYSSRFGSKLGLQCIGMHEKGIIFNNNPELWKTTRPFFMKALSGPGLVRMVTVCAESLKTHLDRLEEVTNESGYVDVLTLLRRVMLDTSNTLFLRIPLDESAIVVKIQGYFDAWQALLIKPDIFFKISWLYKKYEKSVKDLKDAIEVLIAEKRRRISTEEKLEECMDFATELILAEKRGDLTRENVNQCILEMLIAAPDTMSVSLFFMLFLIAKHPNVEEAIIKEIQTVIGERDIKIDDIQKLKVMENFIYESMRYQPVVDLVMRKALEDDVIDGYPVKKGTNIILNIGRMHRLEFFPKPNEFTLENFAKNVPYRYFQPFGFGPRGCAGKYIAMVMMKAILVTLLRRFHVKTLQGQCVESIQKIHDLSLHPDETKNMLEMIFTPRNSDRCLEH
Sequence of Nuclear receptor subfamily 1 group I member 2 (Rattus norvegicus) (Q9R1A7 whole entry, looked up): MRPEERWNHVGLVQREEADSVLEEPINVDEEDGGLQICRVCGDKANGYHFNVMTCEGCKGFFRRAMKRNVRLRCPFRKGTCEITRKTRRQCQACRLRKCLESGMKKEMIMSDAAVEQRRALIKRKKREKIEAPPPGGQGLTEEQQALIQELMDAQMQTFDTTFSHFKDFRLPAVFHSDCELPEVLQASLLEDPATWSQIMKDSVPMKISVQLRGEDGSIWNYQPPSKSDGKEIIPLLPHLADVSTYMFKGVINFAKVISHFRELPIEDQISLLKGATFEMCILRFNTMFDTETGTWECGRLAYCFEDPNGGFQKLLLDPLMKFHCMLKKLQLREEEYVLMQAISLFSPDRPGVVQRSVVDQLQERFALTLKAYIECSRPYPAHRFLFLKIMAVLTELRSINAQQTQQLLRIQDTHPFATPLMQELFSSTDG

On to `Clc1nc(Cl)c(Cl)c(Cl)c1Cl`, for which the Potency result in the assay with Aromatase (Homo sapiens) was “inactive”.

Take `CNc1ccccc1`: the Potency entry in assay [1] is “inactive”.

For the compound `Cc1ccc([N+](=O)[O-])cc1N`, the Potency entry in the assay with Aromatase (Homo sapiens) is “inactive”. In addition, in assay [1], the Potency was 61.1 µM (active).

On to `CC(C)(C)c1ccc(O)cc1`, for which the Potency entry in [2], in [4], in assay [5], in [7], in assay [8] and in [9] was “inactive” throughout. Moreover, the Potency entry in assay [10] is “inactive”. The result in [3] and in [6] was inactive.

With `O=[N+]([O-])c1cccc(Cl)c1Cl`, the Potency result in assay [1] is “inactive”.

Consider `N#CC1(O)CCCCC1`, for which the Potency entry with Aromatase (Homo sapiens) was “inactive”.

For `CCC1(CC)C(=O)NC(=O)N(C)C1=O`, the Potency entry in assay [11], in assay [12], in assay [13], in assay [2], in assay [4] and in [5] was “inactive” in each case. Besides, the Potency result in assay [7], in assay [8], in assay [9], in assay [14], in assay [15] and in assay [16] was “inactive” in each case. Moreover, the Potency result (in the assay with Aromatase (Homo sapiens); in assay [17]; in [1]; in assay [10]) was “inactive” in each case. Also, the result in [3] and in assay [6] was inactive. Moreover, the max activation in assay [18] was -3.02%.

For the compound `Cc1cccc(C)c1`, the Potency entry (in the assay with Aromatase (Homo sapiens); in [1]) was “inactive” each time.

As for `CCc1cccc(C)c1N`, the Potency entry (with Aromatase (Homo sapiens); in assay [1]) was “inactive” throughout.

In the case of `ClC(Cl)(Cl)c1ccc(C(Cl)(Cl)Cl)cc1`, the Potency entry (in the assay with Aromatase (Homo sapiens); in [1]) was “inactive” throughout.

Consider `Oc1ccc(Cl)cc1Cc1cc(Cl)ccc1O`, for which the Potency with Aromatase (Homo sapiens) is 31.2 µM (active). In [1], the Potency entry is “inactive”.

As for `C[C@@H](CO)NC(=O)[C@@H]1C=C2c3cccc4[nH]cc(c34)C[C@H]2N(C)C1`, the Potency result in assay [11], in assay [12], in assay [13], in assay [2], in assay [4] and in assay [5] was “inactive” each time. For the same compound, the Potency result in [7], in assay [8], in [9], in assay [14], in assay [19] and in [15] was “inactive” each time. The Potency result (in assay [16]; with Aromatase (Homo sapiens); in assay [17]; in assay [1]; in assay [10]) was “inactive” in each case. The call in assay [3] and in assay [6] was inactive. Besides, the max activation in assay [18] was -0.825%.

Take `COc1ccc(OC)c([C@@H](O)[C@H](C)N)c1`: the Potency entry in assay [11], in assay [12], in assay [13], in [2], in assay [4] and in assay [5] was “inactive” each time. Besides, the Potency entry in [7], in [8], in assay [9], in assay [14], in assay [19] and in [15] was “inactive” each time. Further, the Potency result (in assay [16]; in the assay with Aromatase (Homo sapiens); in assay [17]; in assay [1]; in assay [10]) was “inactive” each time. Further, the outcome in [3] and in assay [6] was inactive. Further, the max activation in [18] is -3.61%.

With `Cc1cccc([N+](=O)[O-])c1C`, the Potency entry (with Aromatase (Homo sapiens); in [1]) was “inactive” each time.

As to `C=CCOC(=O)c1ccccc1C(=O)OCC=C`, the Potency entry (in the assay with Aromatase (Homo sapiens); in assay [1]) was “inactive” each time.

Regarding `CCC(=O)O[C@]1(c2ccccc2)CCN(C)C[C@H]1C`, the Potency entry in [11], in assay [12], in assay [13], in assay [2], in assay [4] and in [5] was “inactive” in each case. For the same compound, the Potency result in [7], in assay [8], in [9], in assay [14], in assay [19] and in assay [15] was “inactive” throughout. The Potency entry (in assay [16]; with Aromatase (Homo sapiens); in assay [17]; in [1]; in [10]) was “inactive” in each case. For the same compound, the result in assay [3] and in assay [6] was inactive. In addition, the max activation in assay [18] is -0.104%.

Regarding `CCCCCCCC#N`, the Potency entry with Aromatase (Homo sapiens) was “inactive”.

Consider `Cc1ccc(O)cc1C`, for which the Potency result in assay [2], in assay [4], in [5], in assay [7], in assay [8] and in assay [9] was “inactive” each time. In the assay with Aromatase (Homo sapiens), the Potency entry is “inactive”. Besides, the call in [3] and in [6] was inactive.
